Assay [1] can be described thus: A CellTox Green Cytotoxicity Assay to monitor cytotoxicity in HEK293 cells - 32 hour (AID 1224881). Further: nearly all actives have a fitted effect of over 40% in size. In a few lines: (§1)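 Cells (HEK293, 600/well) and dye reagent are dispensed together. After 5 h at 37 C, 23 nL compound is pinned in. Plates stay at 37 C for 40 h with fluorescence read at 0h, 8h, 16h, 24h, 32h and 40h.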
Assay [2] can be described thus: A CellTox Green Cytotoxicity Assay to monitor cytotoxicity in HepG2 cells - 0 hour (AID 1224882). Further: nearly all actives have a fitted effect of over 35% in size. In a few lines:
(§2)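 Cells and non-lytic dye reagent are dispensed together (600 HepG2 cells/well) and incubated 5 h before DMSO compound transfer. Kinetic fluorescence is then recorded in the same wells during 40 h at 37 C.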

Assay [3] can be described thus: A CellTox Green Cytotoxicity Assay to monitor cytotoxicity in HepG2 cells - 32 hour (AID 1224883). Further: nearly all actives have a fitted effect of over 50% in size. In a few lines: as §2
The nature of assay [4]: A CellTox Green Cytotoxicity Assay to monitor cytotoxicity in HEK293 cells - 8 hour (AID 1224884). Further: nearly all actives have a fitted effect of over 35% in size. In a few lines: as §1
Assay [5] can be described thus: qHTS RealTime-Glo MT Cell Viability Assay in HEK293 cells - 24 hour (AID 1224886). Further: nearly all actives have a fitted effect of over 50% in size. Further: potency means the concentration at half of the fitted maximal effect. On activity change, negative = cytotoxicity: top concentration of the series differs between compounds. In a few lines: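 HEK293 cells were seeded at 600 cells/well together with NanoLuc luciferase and cell-permeant prosubstrate, preincubated 5 h at 37 C/5% CO2, then given compound in DMSO by pintool. Luminescence from viable-cell prosubstrate reduction was read repeatedly over 40 h.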
(qHTS replaces the single test concentration by a dilution series.)

The nature of assay [6]: qHTS RealTime-Glo MT Cell Viability Assay in HEK293 cells - 8 hour (AID 1224887). Further: nearly all actives have a fitted effect of over 50% in size. Further: potency means the concentration at half of the fitted maximal effect. On activity change, negative = cytotoxicity: top concentration of the series differs between compounds. In a few lines:
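Real-time viability in HEK293: signal arises when living cells convert a prosubstrate for NanoLuc in the medium, so luminescence tracks viable cell number. Compound (23 nL, DMSO) added 5 h post-seeding; kinetic reads at 0–40 h, 37 C.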

A short description of assay [7]: A CellTox Green Cytotoxicity Assay to monitor cytotoxicity in HEK293 cells - 16 hour (AID 1224888). Further: nearly all actives have a fitted effect of over 35% in size. The gist of the method: as §1
The nature of assay [8]: A CellTox Green Cytotoxicity Assay to monitor cytotoxicity in HepG2 cells - 8 hour (AID 1224890). Further: nearly all actives have a fitted effect of over 45% in size. In a few lines:
as §2

Assay [9] in a line: qHTS assay to identify small molecule antagonists of the estrogen receptor alpha (ER-alpha) signaling pathway using the BG1 cell line in the presence of 0.1 nM 17-beta-estradiol - cell viability counter screen (AID 1259241). Further: nearly all actives have a fitted effect of over 40% in size. The gist of the method:
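VM7Luc4E2 cells (endogenous full-length ER-alpha, 4xERE-luciferase), cultured 5 days in charcoal-stripped serum, exposed to compounds with 0.1 nM 17beta-estradiol (final) for 22 hr at 37C. Viability read in same wells as live-cell protease fluorescence after 30 min.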

Assay [10] in a line: qHTS assay to identify small molecule antagonists of the androgen receptor (AR) signaling pathway using the MDA cell line in the presence of 0.5 nM R1881 - cell viability counter screen (AID 1259242). Further: nearly all actives have a fitted effect of over 45% in size. The gist of the method:
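Steps: plate MDA-kb2 cells, rest 5 hr at 37C without CO2; pin in compounds in DMSO; add R1881 to 0.5 nM final; incubate 16 hr; add CellTiter-Fluor, 30 min; read fluorescence.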

For assay [11], the target named is Estrogen receptor (Homo sapiens) (UniProt P03372). As to the kind of experiment: qHTS assay to identify small molecule antagonists of the estrogen receptor alpha (ER-alpha) signaling pathway using the BG1 cell line in the presence of 0.1 nM 17-beta-estradiol (AID 1259244). Further: nearly all actives have a fitted effect of over 50% in size. In a few lines: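 Antagonist mode: compounds in DMSO are pinned onto VM7Luc4E2 reporter cells, 0.1 nM final 17beta-estradiol is added, and after 22 h at 37C luciferase luminescence is measured with ONE-Glo.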

Assay [12] is described as follows: qHTS assay to identify small molecule HDAC inhibitors (AID 1259364).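 Further: wild-type HCT-116 cells with endogenous class I/II HDAC activity; top concentration of the series differs between compounds; nearly all actives have a fitted effect of over 45% in size.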 The gist of the method: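 Cells (HCT-116, wild type) are seeded at 1,500 per well, incubated overnight, treated with compound in DMSO for 2 hr, then developed with HDAC-Glo I/II reagent for 30 min at room temperature.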
Assay [13] can be described thus: qHTS assay to identify small molecule agonists of the sonic hedgehog signaling (Shh) pathway - cell viability counter screen (AID 1259366). Further: nearly all actives have a fitted effect of over 50% in size. Further: potency means the concentration at half of the fitted maximal effect. In a few lines: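 NIH/3T3-derived Gli1-Luc reporter cells, 2,000 per well, received compound after 4 h and were treated about 23 h at 37C. Viability measured in the same wells by CellTiter-Fluor fluorescence after 1 h.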
Assay [14] in a line: qHTS assay to identify small molecule antagonists of the sonic hedgehog signaling (Shh) pathway - cell viability counter screen (AID 1259367). Further: nearly all actives have a fitted effect of over 55% in size. Further: potency means the concentration at half of the fitted maximal effect. In a few lines: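 Cytotoxicity was assessed in parallel with Shh reporter activity by measuring live-cell protease fluorescence (CellTiter-Fluor) in NIH/3T3 cells stably carrying Gli1-Luc, treated with compound under conditioned medium stimulation for 23 hr plus 1 hr reagent incubation.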

Assay [15] is described as follows: qHTS assay to identify small molecule agonists of the sonic hedgehog signaling (Shh) pathway (AID 1259368; calls by dose curve;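 further: NIH/3T3-derived 3T3Gli1-Luc cells carrying a stable Gli1-driven firefly luciferase reporter; series mostly up to about 92 µM; nearly all actives have a fitted effect of over 15% in size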). The gist of the method: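 Cells of a mouse NIH/3T3 clone stably expressing luciferase under the Gli1 transcriptional response element are exposed to test chemicals for 24 hr at 37 C. Pathway activation is detected as a rise in luminescence.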
Assay [16] in a line: qHTS RealTime-Glo MT Cell Viability Assay in HepG2 cells - 16 hour (AID 1224885). Further: nearly all actives have a fitted effect of over 50% in size. The gist of the method: (§3)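 HepG2 cells were seeded at 600 cells/well together with NanoLuc luciferase and a cell-permeant prosubstrate, preincubated 5 h at 37 C/5% CO2, then pin-dosed with compounds in DMSO. Nonlytic luminescence from viable cells was read at each time point.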
Assay [17] in a line: qHTS RealTime-Glo MT Cell Viability Assay in HepG2 cells - 0 hour (AID 1224889). Further: nearly all actives have a fitted effect of over 50% in size. In a few lines: as §3
In assay [18] the target is Androgen receptor (Homo sapiens) (UniProt P10275). The experiment in a line: qHTS assay to identify small molecule antagonists of the androgen receptor (AR) signaling pathway using the MDA cell line in the presence of 0.5 nM R1881 (AID 1259243). Further: nearly all actives have a fitted effect of over 50% in size. The gist of the method: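 Stably transfected MDA-kb2 cells express luciferase from an MMTV promoter bearing both AR and GR response elements. Compounds plus 0.5 nM R1881 (final) were incubated 16 hr at 37C without CO2, then luminescence measured.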

Assay [19] in a line: qHTS assay to identify small molecule phospholipidosis (PLD) inducers (AID 1259344; active means well fitted curve in the direction sought with a large enough effect; an effect the other way counts as inactive or inconclusive). The gist of the method:
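Cells (HepG2, 900 per well) attach for 4 h, receive LipidTOX Red and compound together, incubate 24 h at 37 C, are fixed 30 min with paraformaldehyde/Hoechst, then imaged at one site per well.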

Assay [20] is described as follows: qHTS assay to identify small molecule HDAC inhibitors - cell viability counter screen (AID 1259365). In a few lines:
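Wild-type HCT-116 cells, 1,500/well, cultured overnight, then compound-treated 2 h at 37 C. Viability measured as ATP luminescence with CellTiter-Glo after 30 min at room temperature.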

Unmarked numbers belong to inactive results. Inconclusive results are not listed. Calls of active or inactive are those of the source. Unless noted, the call rests on the fitted dose curve; in most records, active means well fitted curve in the direction sought with a large enough effect in the repeat runs; inconclusive means weak or mixed curves; inactive means no such curve, though single readings can be large; an effect the other way counts as inactive or inconclusive.
On the % scale 0 is the no-effect control and ±100 the full control effect.

Androgen receptor (Homo sapiens), sequence (P10275 whole entry, looked up): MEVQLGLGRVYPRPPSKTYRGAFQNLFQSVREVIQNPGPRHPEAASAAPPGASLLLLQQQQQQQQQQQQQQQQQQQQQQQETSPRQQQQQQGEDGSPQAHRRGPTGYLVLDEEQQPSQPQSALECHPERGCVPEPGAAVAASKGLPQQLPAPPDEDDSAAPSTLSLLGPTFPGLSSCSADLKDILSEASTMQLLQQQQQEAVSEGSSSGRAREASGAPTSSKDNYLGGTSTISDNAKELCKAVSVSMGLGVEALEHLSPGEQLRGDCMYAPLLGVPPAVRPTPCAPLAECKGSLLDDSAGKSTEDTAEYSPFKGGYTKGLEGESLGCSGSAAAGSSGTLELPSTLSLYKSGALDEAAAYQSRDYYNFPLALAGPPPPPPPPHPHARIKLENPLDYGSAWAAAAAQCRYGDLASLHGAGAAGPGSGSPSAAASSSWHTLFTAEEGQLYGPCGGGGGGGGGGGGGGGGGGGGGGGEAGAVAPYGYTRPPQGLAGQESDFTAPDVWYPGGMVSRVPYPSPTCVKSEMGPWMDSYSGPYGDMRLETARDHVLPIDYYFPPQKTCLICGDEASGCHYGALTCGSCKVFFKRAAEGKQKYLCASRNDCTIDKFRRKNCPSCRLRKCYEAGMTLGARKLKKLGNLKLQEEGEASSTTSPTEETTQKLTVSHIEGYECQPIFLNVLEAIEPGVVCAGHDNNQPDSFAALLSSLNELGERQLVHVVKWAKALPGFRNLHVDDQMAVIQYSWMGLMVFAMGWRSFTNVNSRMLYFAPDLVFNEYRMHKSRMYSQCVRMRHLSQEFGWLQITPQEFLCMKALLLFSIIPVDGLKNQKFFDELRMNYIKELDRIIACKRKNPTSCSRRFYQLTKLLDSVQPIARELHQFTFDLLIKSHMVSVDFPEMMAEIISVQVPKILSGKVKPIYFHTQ
Estrogen receptor (Homo sapiens), sequence (P03372 whole entry, looked up): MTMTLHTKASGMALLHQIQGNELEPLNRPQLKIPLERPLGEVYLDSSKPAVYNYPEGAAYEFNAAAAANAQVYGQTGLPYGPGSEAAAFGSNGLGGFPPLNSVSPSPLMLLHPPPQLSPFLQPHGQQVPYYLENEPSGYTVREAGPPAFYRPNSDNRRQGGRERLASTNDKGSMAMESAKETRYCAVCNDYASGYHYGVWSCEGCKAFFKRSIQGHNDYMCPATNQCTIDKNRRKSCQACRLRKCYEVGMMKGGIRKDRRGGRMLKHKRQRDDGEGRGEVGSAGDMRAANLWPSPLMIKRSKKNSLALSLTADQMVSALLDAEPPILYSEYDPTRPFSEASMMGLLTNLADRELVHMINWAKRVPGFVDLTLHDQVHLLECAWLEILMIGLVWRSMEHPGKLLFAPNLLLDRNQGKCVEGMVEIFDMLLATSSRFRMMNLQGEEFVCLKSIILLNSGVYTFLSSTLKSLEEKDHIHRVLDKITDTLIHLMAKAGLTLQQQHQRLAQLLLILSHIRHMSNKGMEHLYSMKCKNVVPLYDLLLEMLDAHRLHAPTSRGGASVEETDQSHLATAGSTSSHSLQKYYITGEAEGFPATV

As for `O=C(O)C(F)(F)C(F)(F)C(F)(F)C(F)(F)C(F)(F)C(F)(F)C(F)(F)C(F)(F)F`, the Potency result in assay [1], in assay [2], in [3], in [4], in [5] and in assay [6] was “inactive” in each case. Moreover, the Potency result in [7], in [8], in [9], in assay [10], in assay [11] and in [12] was “inactive” throughout. The Potency entry in [13], in assay [14] and in [15] was “inactive” in each case.

Turning to `O=CC=O`, the Potency entry in assay [1], in [2], in assay [3], in assay [16], in assay [5] and in assay [6] was “inactive” in each case. Further, the Potency result in assay [7], in assay [8], in assay [9], in [10], in [18] and in [12] was “inactive” in each case. Moreover, the Potency result in [13], in assay [14] and in [15] was “inactive” throughout. The result in assay [17] and in assay [19] was inactive.

Regarding `O=[N+]([O-])c1cc(Cl)c(Cl)cc1Cl`, the Potency entry in assay [2], in [3], in assay [4], in assay [16], in assay [5] and in assay [6] was “inactive” in each case. The Potency result in assay [7], in assay [8], in assay [9], in assay [10], in [11] and in [12] was “inactive” each time. The Potency entry in assay [20], in assay [13], in assay [14] and in assay [15] was “inactive” in each case. The call in assay [17] was inactive.

As for `CCC(=O)O[C@@H]1C=C2CCC3C(CCC4(C)C3CC[C@@H]4OC(=O)CC)C2CC1` (some centres undefined), the Potency result in assay [2], in [3], in assay [4], in assay [16], in assay [5] and in assay [7] was “inactive” each time. Moreover, the Potency result in assay [9], in assay [10], in assay [18], in assay [11], in assay [12] and in assay [20] was “inactive” in each case. Further, the Potency result in assay [13], in assay [14] and in [15] was “inactive” in each case. Moreover, the compound was called inactive in assay [17].

`C=CCN1C[C@H](C)N([C@H](c2ccc(C(=O)N(CC)CC)cc2)c2cccc(OC)c2)C[C@H]1C`: the Potency result in assay [2], in [4], in assay [16], in assay [6], in assay [7] and in assay [8] was “inactive” each time. The Potency result in assay [9], in assay [10], in assay [12], in assay [20], in [13] and in assay [14] was “inactive” in each case. In assay [15], the Potency entry was “inactive”. Besides, the compound was called inactive in assay [17] and in [19].

Turning to `Nc1c(Br)cc(Br)c2c1C(=O)c1ccccc1C2=O`, the cytotoxicity increase in assay [1] is -1.22% [at 15.8 µM]; in assay [3], -5.33% [at 15.8 µM]; in [4] it was -10.2% [at 15.8 µM]; in assay [8] it was -5.92% [at 15.8 µM]. Besides, the cytotoxicity in assay [2] was -4.24% [at 15.8 µM]. The activity change, negative = cytotoxic in [16] was -7.09% [at 15.8 µM]. The activity change, negative = cytotoxicity was -16.3% [at 15.8 µM] in assay [17], -0.0291% [at 19 µM] in assay [9] and -8.35% [at 19 µM] in assay [20]. The viability change, negative = cytotoxic in assay [10] is 2.34% [at 19 µM]; in assay [14] it was -3.04% [at 19 µM]. In addition, the activity, negative = inhibition in assay [18] is -15.1% [at 19 µM]. Moreover, the activity change, negative = inhibition is 16.5% [at 19 µM] in [11] and -14.9% [at 19 µM] in assay [12]. Besides, the activity change in assay [15] was 9.18% [at 18.9 µM, active compounds read high].

Regarding `CCCC[P+](CC)(CCCC)CCCC` (tested in a mixture with another compound), the Potency result in assay [2], in assay [3], in assay [4], in assay [16], in assay [6] and in [8] was “inactive” throughout. In addition, the Potency result in [9], in assay [10], in assay [12], in [20], in [14] and in assay [15] was “inactive” throughout. Besides, in [17], the result was inactive.

Regarding `Cc1nc2ccccc2c(=O)n1-c1ccccc1Cl`, the Potency result in assay [1], in [2], in [3], in assay [4], in [7] and in assay [8] was “inactive” throughout. Also, the Potency result in assay [10], in assay [11], in assay [12], in [20] and in assay [15] was “inactive” each time. For the same compound, the Potency in assay [5] was 21.4 µM (active); in assay [6] it was 24 µM (active); in assay [13] it was 10.6 µM (active); in assay [14], 2.38 µM (active). The result in assay [19] was inactive.
